Assay outcomes as filed in PubChem.
HP1b chromo inh = blocks HP1-beta chromodomain binding to methylated histone tails; P83916; AlphaScreen HP1-beta / biotin-H3K9me3 peptide binding; Potency, µM (doses to about 114 µM), for the others: top-dose activity change, negative = inhibition, usual class: inhibitors; hit rate 0.56% among 390,000; further: potency means the concentration at half of the fitted maximal effect; nearly all actives have a fitted effect of over 70% in size
Target sequence (P83916 whole entry, looked up): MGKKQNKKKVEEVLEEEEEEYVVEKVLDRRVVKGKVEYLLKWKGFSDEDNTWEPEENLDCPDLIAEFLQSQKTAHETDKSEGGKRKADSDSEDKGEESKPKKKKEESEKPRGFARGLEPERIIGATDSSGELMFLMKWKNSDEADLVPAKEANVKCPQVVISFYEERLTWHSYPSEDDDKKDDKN
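AlphaScreen: HP1-beta (50 nM) preformed 30 min with biotin-H3(1-18)K9me3 peptide (50 nM) in PBS pH 7.4, 0.01% Tween-20. Compound added for 30 min at RT, then streptavidin donor/nickel chelate acceptor beads (10 ug/mL) for 30 min.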
BAZ2B block = blocks human BAZ2B | AlphaScreen BAZ2B-H3K14Ac peptide displacement | Potency, µM (highest dose often 114 µM), inactives show at the highest dose activity change, negative = inhibition, most hits filed as inhibitors | hit rate 4.4% among 360,000 | AID 504333; further: potency means the concentration at half of the fitted maximal effect; on the % scale 0 is the no-effect control and ±100 the full control effect; nearly all actives have a fitted effect of over 60% in size
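BAZ2B 50 nM plus b-H3(5-23)K14Ac 50 nM, PBS pH 7.4/0.01% Tween-20, 30 min RT; compound added (max 110 uM), 30 min RT; streptavidin donor/Ni-chelate acceptor beads 10 ug/mL final, 20 min dark; AlphaScreen read.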
JMJD2A Tudor = blocks the human JMJD2A Tudor domain. O75164. AlphaScreen JMJD2A-Tudor / H3K4me3 peptide binding. Potency, µM (top dose mostly 114 µM), without a hit: at the highest dose activity change, negative = inhibition, hits mostly inhibitors. hit rate 4.4% among 390,000; further: potency means the concentration at half of the fitted maximal effect; on the % scale 0 is the no-effect control and ±100 the full control effect; nearly all actives have a fitted effect of over 50% in size
G9a block = G9a (human) methyltransferase inhibition | Q96KQ7 | G9a H3K9 monomethylation, AlphaScreen, 2 h | Potency, µM (doses to about 102 µM), without a hit: top-dose activity, negative = inhibition, most hits filed as inhibitors | hit rate 8.8% among 350,000; further: potency means the concentration at half of the fitted maximal effect; on the % scale 0 is the no-effect control and ±100 the full control effect; nearly all actives have a fitted effect of over 75% in size
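Using a bead-based AlphaScreen, monomethylated H3K9 product from 2 h room-temperature reactions (G9a 20 nM, peptide 500 nM, SAM 20 uM) was detected with 0.5 ug/mL rabbit anti-H3K9me1 antibody.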
PI5P4Ka inh = blocks human PI5P4K alpha kinase activity; P48426; PI5P4Kalpha enzyme, ADP-Glo luminescence, 60 min; active compounds read low; max response, %; hit rate 1.2% among 330,000; active means max response of -50% or lower; inconclusive means between -30% and -50%; inactive means -30% or higher; further: value at the top dose of about 77 µM; on the % scale 0 is the no-effect control and ±100 the full control effect
Target sequence (P48426 whole entry, looked up): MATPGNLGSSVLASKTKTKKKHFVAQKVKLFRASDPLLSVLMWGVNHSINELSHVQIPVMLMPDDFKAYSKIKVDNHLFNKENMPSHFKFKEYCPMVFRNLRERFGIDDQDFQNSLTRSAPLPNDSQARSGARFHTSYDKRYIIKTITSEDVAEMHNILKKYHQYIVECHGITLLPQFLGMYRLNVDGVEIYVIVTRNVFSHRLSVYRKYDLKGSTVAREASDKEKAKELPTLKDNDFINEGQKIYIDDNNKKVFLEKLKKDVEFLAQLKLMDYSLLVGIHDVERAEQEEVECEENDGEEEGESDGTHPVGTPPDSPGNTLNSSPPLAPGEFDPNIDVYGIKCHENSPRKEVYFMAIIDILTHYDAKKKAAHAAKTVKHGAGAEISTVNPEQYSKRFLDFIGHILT
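Enzyme plus substrate dispensed, test compounds pinned in, then ATP (5 microM final) added. After 60 min at RT, ADP-Glo reagent 1 for 45 min and reagent 2 for 30 min preceded luminescence imaging.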
PLK1 PBD block = blocks phosphopeptide binding to human PLK1 polo-box domain. hit rate 2.8% among 360,000. Plk1 PBD binding of FITC phosphopeptide, fluorescence polarization. Potency, µM, for the others: max response, negative = inhibition, most hits filed as inhibitors. P53350; further: potency means the concentration at half of the fitted maximal effect; series mostly up to about 57 µM; on the % scale 0 is the no-effect control and ±100 the full control effect; nearly all actives have a fitted effect of over 65% in size
Starred values were filed as active, the others as inactive; [ ] = another dose, or the depositor's remark. Hits are enriched below; roughly 12% of the tested compounds scored in any of these assays. Unless noted, the call rests on the fitted dose curve; in most records, active means well fitted curve in the direction sought with a large enough effect; inconclusive means small, poorly fitted or top-dose-only effect, or another doubt; inactive means no such curve, though single readings can be large; an effect the other way counts as inactive or inconclusive.

What do the screens show for `O=C(CN1C2=NCCCN2c2ccccc21)c1ccc(Br)s1`?
HP1b chromo inh: 9%; BAZ2B block: -34%; JMJD2A Tudor: -18%; G9a block: 50µM*; PI5P4Ka inh: 1; PLK1 PBD block: -2%

What do the screens show for `Cc1ccccc1Nc1nc(-c2sc(NC(=O)c3ccccc3)nc2C)cs1`?
BAZ2B block: inconclusive; G9a block: 35µM*

What do the screens show for `COc1ccc(Nc2ccc(C(F)(F)F)cc2[N+](=O)[O-])cn1`?
HP1b chromo inh: inconclusive; BAZ2B block: 40µM*; JMJD2A Tudor: 56µM*; G9a block: inconclusive; PI5P4Ka inh: 2; PLK1 PBD block: 3%

Results for COc1ccccc1N1CCN(c2cc(C)nc3nncn23)CC1 ?
HP1b chromo inh: 33%; BAZ2B block: 0%; JMJD2A Tudor: -1%; G9a block: -6%[59 µM]

Results for CCc1ccc[n+](-c2[nH]c(=O)sc2/C=N/NC([S-])=Nc2ccccc2)c1 ?
HP1b chromo inh: -38%; BAZ2B block: inconclusive; JMJD2A Tudor: inconclusive; G9a block: 22µM*; PI5P4Ka inh: inconclusive; PLK1 PBD block: 21µM*

Results for O=C(CSc1nc2[nH]ncc2c(=O)[nH]1)Nc1cccc(Cl)c1 ?
HP1b chromo inh: 37%; BAZ2B block: -20%; JMJD2A Tudor: -1%; G9a block: inconclusive; PI5P4Ka inh: 1; PLK1 PBD block: 4%

What do the screens show for `CCC(CO)n1c(SCc2cc([N+](=O)[O-])cc3c2OCOC3)nc2ccccc2c1=O` (stereo not drawn)?
HP1b chromo inh: -8%; BAZ2B block: inconclusive; JMJD2A Tudor: inconclusive; G9a block: 18%[59 µM]; PI5P4Ka inh: 1; PLK1 PBD block: 5%

How did Cc1nn(-c2ccccc2)c(N)c1N=Nc1ccc(Cl)cc1 do in these assays?
HP1b chromo inh: inconclusive; BAZ2B block: 40µM*; JMJD2A Tudor: 45µM*; G9a block: 35µM*; PI5P4Ka inh: 32; PLK1 PBD block: -2%

What do the screens show for `Cc1cccn2c(=S)[nH]nc12`?
HP1b chromo inh: 71µM*; JMJD2A Tudor: 2.8µM*; PI5P4Ka inh: -59*; PLK1 PBD block: 0%

What do the screens show for `O=C(CSc1nnc(-c2cccnc2)n1Cc1ccco1)c1ccc(Br)cc1`?
HP1b chromo inh: 28%; BAZ2B block: -7%; JMJD2A Tudor: -22%; G9a block: -15%; PI5P4Ka inh: -9; PLK1 PBD block: -6%

What do the screens show for `NC(=O)NN=C1c2cc(S(=O)(=O)N3CCOCC3)ccc2-c2ccc(S(=O)(=O)N3CCOCC3)cc21`?
HP1b chromo inh: 46%; JMJD2A Tudor: -22%

What do the screens show for `Cc1ccccc1NNC(=O)C(=O)NNc1ccccc1C`?
HP1b chromo inh: inconclusive; BAZ2B block: 50µM*; JMJD2A Tudor: 18µM*; G9a block: inconclusive; PI5P4Ka inh: -2; PLK1 PBD block: -14%

Results for Cn1cnc([N+](=O)[O-])c1Sc1ncnc2nc[nH]c12 ?
HP1b chromo inh: 21%; BAZ2B block: -5%; JMJD2A Tudor: 3%; G9a block: 16%[12.7 µM]; PI5P4Ka inh: 0; PLK1 PBD block: 2%

How did Cc1cc(C(F)(F)F)c(C#N)c(N2CCOCC2)n1 do in these assays?
HP1b chromo inh: -8%; BAZ2B block: 9%; JMJD2A Tudor: 28µM*; G9a block: 12%; PI5P4Ka inh: inconclusive; PLK1 PBD block: 3.4µM*

What do the screens show for `COc1ccc(N2C(=O)/C(=C/c3ccc([N+](=O)[O-])cc3)C=C2c2ccccc2)cc1`?
HP1b chromo inh: 3.2µM*; BAZ2B block: 2.2µM*; JMJD2A Tudor: 2.8µM*; PLK1 PBD block: -10%

How did COC1=C2C[C@H](C)C[C@H](OC)[C@@H](O)[C@@H](C)C=C(C)[C@H](OC(N)=O)[C@@H](OC)C=CC=C(C)C(=O)NC(=CC1=O)C2=O do in these assays?
HP1b chromo inh: 16%; JMJD2A Tudor: inconclusive

How did COc1ccccc1/C=N/NC(=O)C1=NNC(c2ccccc2)(c2ccccc2)C1 do in these assays?
BAZ2B block: inconclusive; G9a block: 4%[59 µM]

Results for COc1cc(NC(=O)C(Cc2ccccc2)NS(=O)(=O)c2cccs2)cc(OC)c1 (stereo not drawn) ?
HP1b chromo inh: 12%[57 µM]; BAZ2B block: 3%; JMJD2A Tudor: -18%; G9a block: 16%[59 µM]

How did Cc1cc(C2=NNC(=NC3CC3)SC2)c(C)n1Cc1ccco1 do in these assays?
HP1b chromo inh: -21%; BAZ2B block: inconclusive; JMJD2A Tudor: inconclusive; G9a block: 25µM*; PI5P4Ka inh: -2; PLK1 PBD block: inconclusive

How did CCCNC(=S)N1CCN(C(c2ccccc2)c2ccccc2)CC1 do in these assays?
HP1b chromo inh: 33%; BAZ2B block: -10%; JMJD2A Tudor: -13%; G9a block: 13%; PI5P4Ka inh: 1; PLK1 PBD block: 1%

How did COc1cccc(CN2CCN(C(=O)CC(C)C)CC2)c1 do in these assays?
HP1b chromo inh: -57%; BAZ2B block: 56µM*; JMJD2A Tudor: 5.6µM*; G9a block: 18µM*; PI5P4Ka inh: -7; PLK1 PBD block: 0%

How did O=C(NCc1ccccn1)C1CC(=O)N(C2CCCC2)C1 (stereo not drawn) do in these assays?
HP1b chromo inh: 22%; JMJD2A Tudor: 79µM*; PI5P4Ka inh: -2; PLK1 PBD block: -1%

How did CC(=O)c1cccc(NC(=O)C2Cc3c(-c4cccc(F)c4)ccnc3O2)c1 (stereo not drawn) do in these assays?
PI5P4Ka inh: 3; PLK1 PBD block: -9%

What do the screens show for `CCOc1ccc(S(=O)(=O)Nc2ccccc2C(=O)N2CCCC2)cc1`?
HP1b chromo inh: 37%; BAZ2B block: -36%; JMJD2A Tudor: 11%; G9a block: 8%; PI5P4Ka inh: -1; PLK1 PBD block: -6%

How did Cc1ccc(CNC(=O)CCCn2c(=O)c3ccccc3n(CC(=O)C(C)(C)C)c2=O)cc1 do in these assays?
HP1b chromo inh: 5%; BAZ2B block: 0%; JMJD2A Tudor: -15%; G9a block: -1%[59 µM]

Results for Cc1ccc(-c2csc(/C(C#N)=C/Nc3ccc4c(c3)OCCO4)n2)cc1 ?
HP1b chromo inh: 18%; BAZ2B block: -22%; JMJD2A Tudor: -21%; G9a block: -14%; PI5P4Ka inh: -1; PLK1 PBD block: -3%
